HIV RNase H inh-1: blocks HIV-1 RNase H cleavage of RNA/DNA duplex; inhibition, % at 10 µM; AID 565; 65,000 compounds, 1.9% hits; RT-RNase H RNA/DNA duplex cleavage, fluorescence; in the data active means inhibition above about 50%
RmlC RmlD mix: mixture blocks RmlC and RmlD coupled enzyme activity; 110,000 compounds, 0.39% hits; inhibition, % at 5.5 µM; RmlC/RmlD coupled enzyme inhibition, 384-well mixture HTS; in the data active means inhibition above about 30%, passing the limit was not always enough
HIV RNase H inh-2: confirmation of HIV-1 reverse transcriptase RNase H inhibitors | inhibition, % at 10 µM | shares compounds with HIV RNase H inh-1 | Recombinant RT RNase H, fluorescent RNA/DNA duplex cleavage | 1,000 compounds, 39% hits; in the data active means inhibition above about 48%
An asterisk follows results filed as active; . = no result shown. The entries come from a sample that favours hits as a whole.

SMILES | HIV RNase H inh-1 | RmlC RmlD mix | HIV RNase H inh-2
CCOc1cc(C2C(C#N)=C(N)SC(N)=C2C#N)ccc1OCCN1CCOCC1 | 87* | -4 | 85*
CCCc1nnc2n1N=C(c1ccc(OC)c(OC)c1)CS2 | -17 | -9 | .
Cc1ccc(-c2c3c([nH]c(=S)c2C#N)CCCC3)o1 | 87* | -2 | 32
Cc1cc(NC(=O)c2cc3n(n2)C(C(F)(F)F)CC(c2ccco2)N3)n(-c2ccccc2)n1 (configuration not stated) | 62* | 6 | 44
CCOc1ccccc1N1CCN(Cc2cccc(OC)c2OC)CC1 | 3 | 10 | .
C=C1CCN(CC(=O)OC)S(=O)(=O)c2ccccc21 | . | -240 | .
O=S(=O)(c1ccccc1)N1CCN(S(=O)(=O)c2ccccc2)C1 | -9 | 8 | .
O=C(CSCc1ccc(Cl)cc1)c1ccco1 | 1 | -12 | .
CCOc1ccc(C2SCC(=O)Nc3c2c(=O)[nH]n3C2CCCCCC2)cc1 (configuration not stated) | 58* | 79 | 4
Cc1nnc(NC(=O)c2c(-c3ccccc3)noc2C)s1 | . | -6 | .
COC(=O)c1ccc(C2CC(=O)NC3=C2C(=O)CCC3)cc1 (configuration not stated) | 91* | -6 | 38
COC(=O)c1ccc(NC(=O)CSc2nnc(COc3ccc4c(c3)CCCC4)o2)cc1 | 75* | -12 | 30
Cc1ccc(-c2nnn(CC(=O)N(CC(=O)NC3CCCC3)c3cnc4ccccc4c3)n2)o1 | 10 | -7 | .
c1ccc2c(c1)CCN(c1nc3cc4c(cc3s1)OCO4)C2 | 43 | -5 | .
O=C(O)CCC(=O)NC1CCCCCCC1 | 1 | 0 | .
CCN(C(=O)CSc1nc2cc(C(=O)OC)ccc2c(=O)n1Cc1ccco1)c1cccc(C)c1 | 2 | 2 | .
CN(C)c1ccc2c(c1)N=C(c1ccco1)OP2(=S)N1CCOCC1 (configuration not stated) | 89* | 7 | 68*
Cc1cccc(-n2ncc3c(Nc4ccc(F)cc4)ncnc32)c1 | -19 | 4 | .
Cc1c(NC(=O)Oc2ccccc2)sc(=S)n1C | 59* | -8 | 6
COCCCNC(=O)c1sc2ncnc(N3CCc4ccccc4C3)c2c1C | . | 30 | .
CCCCN1C(=O)/C(=C2\SC(N3CCCCC3)=NC2=O)c2ccccc21 | 86* | -21 | 25
CCOC(=O)N1CC=C2C(C#N)=C(N)C(C#N)(C#N)[C@H](c3ccccc3OCC)[C@H]2C1 | 29 | 11 | .
COc1cc(-c2nnc3sc(Cc4ccccc4)nn23)cc(OC)c1OC | 10 | 4 | .
CCOC(=O)c1cc2c(nc1N)CC(C)(CC)OC2 (configuration not stated) | . | 2 | .
Cc1[nH]c(=O)c(C(=O)/C=C/c2ccccc2F)c2c1CCCC2 | . | -4 | .
SMILES | HIV RNase H inh-1 | RmlC RmlD mix | HIV RNase H inh-2
CCC(Sc1nc2cc3c(cc2c(=O)n1Cc1ccco1)OCO3)C(=O)Nc1ccccc1OC (configuration not stated) | 6 | 6 | .
COCCN1C(=O)N[C@@H](c2cccc(F)c2)C(C(=O)OC)=C1C | . | 2 | .
CC[C@@]1(O)C(=O)OCc2c1cc1n(c2=O)Cc2cc3c(N)cccc3nc2-1 | . | 13 | .
COc1ccc(N2C(=O)C(Cl)=C(N3CCN(Cc4ccccc4)CC3)C2=O)cc1 | 90* | -11 | 24
COc1ccc(Cc2nnc3n2N=C(c2cc4ccccc4o2)CS3)cc1OC | 71* | -6 | 47
CCc1ccccc1NC1=NCC(=O)N1C1CCCCC1 | 83* | . | 20
O=C(Cc1cccs1)Nc1nnc(Cc2ccccc2)s1 | . | -2 | .
COc1ccc2ccccc2c1C1CC(=O)N2CN(Cc3ccco3)CSC2=C1C#N (configuration not stated) | 6 | 3 | .
COc1ccc(C)cc1NC(=O)c1cnc2n(c1=O)CCS2 | 2 | 7 | .
CCOc1ccc(-c2nnc(N(CC)C(=O)C3CCC3)s2)cc1 | 66* | -15 | 1
COC(=O)c1ccc(C(=O)OC)c(NC(=O)CN(c2ccc3c(c2)OCO3)S(C)(=O)=O)c1 | . | -10 | .
CCOC(=O)N1CC=C2C(C#N)=C(N)C(C#N)(C#N)[C@H](c3ccc(OC(C)C)c(OCC)c3)[C@H]2C1 | 89* | 9 | 76*
CCOC(=O)c1c(-c2cccs2)csc1NC(=O)c1ccco1 | 28 | 22 | .
Cc1cc(C(=O)OCC(=O)NCCC(C)C)c2ccccc2n1 | . | 10 | .
CN1CCN(C2=C(Cl)C(=O)N(c3ccc(Cl)cc3)C2=O)CC1 | 82* | -8 | 40
Cc1ccc(CN(Cc2cccnc2)C(=O)CN2C(=O)COc3ccccc32)o1 | -6 | 3 | .
Cc1c(C(=O)OCC(C)C)[nH]c2c1C(=O)CC(c1cccs1)C2 (configuration not stated) | . | -8 | .
CN(C)c1ccc(NC(=O)CN2C(=O)CC(c3ccccc3)=Nc3ccccc32)cc1 | 89* | -12 | 41
CCN(CC)C1=CC(=O)OC12CCCCC2 | 55* | 3 | 65*
Cc1ccc(NC(=O)CCC(=O)NNC(=O)C(c2ccccc2)c2ccccc2)c(C)c1 | . | -11 | .
C#CCNC(=O)C1=C[C@@H](c2ccc(C(F)(F)F)cc2)[C@H](CCCO)[C@@H](OCC)O1 | . | 7 | .
CC(C)Oc1ccc(C2CC(=O)NC3=C2C(=O)CCC3)cc1 (configuration not stated) | -8 | -9 | .
O=C(NCCCn1ccnc1)C(Cc1ccccc1)N1C(=O)c2ccccc2C1=O (configuration not stated) | 55* | -1 | 35
CCCCn1nnnc1SCC(=O)N(CC)CC | . | 3 | .
COc1ccnc(CS(=O)c2nc3cc(OC(F)F)ccc3[nH]2)c1OC (configuration not stated) | . | -12 | .
SMILES | HIV RNase H inh-1 | RmlC RmlD mix | HIV RNase H inh-2
CC(=O)O[C@@H]1[C@@]2(C)O[C@H]2CC[C@]23O[C@H]2[C@H](OC3=O)C2=C(C)C(=O)O[C@@]21O | . | -14 | .
CC(=O)N1CCN(c2nc(-c3ccco3)c3c(c2C#N)CC(C)(C)SC3)CC1 | . | -35 | .
O=S(=O)(N/N=C\C=C\c1ccccc1)c1ccc(Cl)cc1 | . | 17 | .
Cc1ccc(-c2nn3c(C)nnc3s2)cc1NC(=O)c1ccc(-c2cccc(Cl)c2)o1 | 34 | -5 | .
CSc1nc(N(CCO)CCO)c2sc3nc(-c4ccco4)c4c(c3c2n1)CCC4 | 56* | -9 | 16
Cc1ccc(NC(=O)CSc2nnc(-c3ccc(S(=O)(=O)N4CCCC4)cc3)o2)cc1C | 70* | 10 | 69*
CCc1ccc(NC(=O)CSc2nnc(COc3ccc4c(c3)CCCC4)o2)cc1 | . | -14 | .
O=c1[nH]c(=O)n(-c2ccc(F)cc2)c(O)c1C=Nc1ccccc1N1CCCC1 | 74* | 43 | 62*
c1ccc(-n2c(-c3ccco3)nnc2N2CCOCC2)cc1 | -7 | -12 | .
O=c1c2[nH]c3ccccc3c2ncn1CCN1CCCCC1 | 78* | -4 | 37
Cc1ccc(CN(c2ccc(C(=O)Nc3cccnc3)cc2)S(C)(=O)=O)cc1 | . | 10 | .
Nc1c(C(=O)N2CCCCC2)sc(=S)n1-c1ccccc1 | 97* | 0 | 77*
Cc1cccc(OCc2nnc(NC(=O)Cc3cccs3)s2)c1 | . | -12 | .
Fc1ccc(CSc2nc3ncccc3[nH]2)cc1 | 61* | -11 | 13

Compound activity as filed in PubChem.
